We go through 43 molecules from paper PMC4336329 (PLoS ONE, 2015).

Out of some 310,000 compounds screened, about 14,000 (4.5%) showed an effect of 50% or more. Effects have a minus sign here. The sample holds strong results, similar compounds and a random draw of the others, so the mix is not that of the screen.
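Further: peak tail current of the secondary pulse compared with the same well before compound.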

The target of the experiment is human ether-à-go-go-related gene (hERG) potassium channel (human, UniProt Q12809). Briefly: primary screen, population patch clamp on CHO cells stably expressing hERG; higher = less effect of the substance.
Sequence of human ether-à-go-go-related gene (hERG) potassium channel (Q12809 whole entry, looked up): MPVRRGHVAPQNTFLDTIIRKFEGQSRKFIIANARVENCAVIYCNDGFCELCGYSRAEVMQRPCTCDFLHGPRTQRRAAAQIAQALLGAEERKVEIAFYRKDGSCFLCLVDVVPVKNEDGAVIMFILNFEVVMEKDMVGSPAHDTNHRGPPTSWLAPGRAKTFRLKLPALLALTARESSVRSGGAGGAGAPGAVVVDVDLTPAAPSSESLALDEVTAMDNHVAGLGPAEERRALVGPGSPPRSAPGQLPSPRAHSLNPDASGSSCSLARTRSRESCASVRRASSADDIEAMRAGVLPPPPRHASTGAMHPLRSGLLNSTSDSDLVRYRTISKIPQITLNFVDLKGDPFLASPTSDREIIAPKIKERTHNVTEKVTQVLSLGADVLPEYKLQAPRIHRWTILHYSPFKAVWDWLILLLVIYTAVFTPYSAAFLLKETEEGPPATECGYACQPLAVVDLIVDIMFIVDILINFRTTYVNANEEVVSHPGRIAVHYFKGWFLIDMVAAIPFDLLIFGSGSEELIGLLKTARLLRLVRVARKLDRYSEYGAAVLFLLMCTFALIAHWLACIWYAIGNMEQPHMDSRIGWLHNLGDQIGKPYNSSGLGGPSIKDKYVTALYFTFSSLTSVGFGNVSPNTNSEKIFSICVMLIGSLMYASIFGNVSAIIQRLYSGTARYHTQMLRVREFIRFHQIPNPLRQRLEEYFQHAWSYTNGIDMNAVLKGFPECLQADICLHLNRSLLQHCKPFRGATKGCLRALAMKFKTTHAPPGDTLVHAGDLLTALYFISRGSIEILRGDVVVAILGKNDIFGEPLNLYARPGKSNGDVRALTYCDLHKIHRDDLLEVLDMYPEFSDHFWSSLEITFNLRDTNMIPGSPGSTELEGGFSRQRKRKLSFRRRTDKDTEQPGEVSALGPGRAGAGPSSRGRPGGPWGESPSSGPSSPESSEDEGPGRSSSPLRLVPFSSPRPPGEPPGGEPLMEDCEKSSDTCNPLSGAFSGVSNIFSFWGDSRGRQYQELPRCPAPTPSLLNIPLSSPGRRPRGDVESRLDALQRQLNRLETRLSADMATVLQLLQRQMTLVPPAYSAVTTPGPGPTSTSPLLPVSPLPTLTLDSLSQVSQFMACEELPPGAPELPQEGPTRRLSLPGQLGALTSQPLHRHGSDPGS
With `COc1cc(NC(=S)NC(=O)CC(C)C)ccc1NC(=O)c1cc2ccccc2o1`, the “hERG current change (%, negative = inhibition) at 10uM” value came out at 19.7%. Consider `O=C(CN1CCCCCC1)Nc1c(Cl)cc(Cl)cc1Cl`, for which the “hERG current change (%, negative = inhibition) at 10uM” value stood at -5.28%.

Regarding `CC(C)(C)c1ccc(C(=O)NCCCN2CCN(CCCNC(=O)c3ccc(C(C)(C)C)cc3)CC2)cc1`, the “hERG current change (%, negative = inhibition) at 10uM” value is reported as -63.6%. With `CC(=O)c1ccc(OCc2cc(C(=O)N(C)Cc3nc4c(C)cccc4[nH]3)no2)cc1` the figure was -10.7%. The figure for `CCc1noc(C)c1C(=O)Nc1cccc(S(=O)(=O)N(C)c2ccccc2)c1` is -22.1%; for `CCc1noc(C)c1C(=O)OC(C)C(=O)Nc1cc([N+](=O)[O-])ccc1OC` (stereo not shown) it is -53.1%; for `Cc1sc2ncn(/N=C/c3ccco3)c(=O)c2c1C` it is -2.43%. For `COc1ccc(NS(=O)(=O)c2cccc(C(=O)NCC3(N4CCCCC4)CCCCC3)c2)cc1`, the “hERG current change (%, negative = inhibition) at 10uM” value is listed as -55.4%. For the molecule `COc1cccc(CN2CCC(Oc3ccc(C(=O)N4CCCCC4)cc3)CC2)c1`, the “hERG current change (%, negative = inhibition) at 10uM” value is on record as -25.3%. With `O=C(Nc1ccc(S(=O)(=O)Nc2ncccn2)cc1)c1cccc(Br)c1`, the “hERG current change (%, negative = inhibition) at 10uM” value was found to be 16.5%.

With `CC(C)(C)CN1CCN(Cc2nc(-c3ccc(F)cc3)cs2)CC1CCO` (stereo not shown), the “hERG current change (%, negative = inhibition) at 10uM” value is reported as -62.5%. Turning to `O=C(NC(=O)c1ccccc1)Nc1ccccc1O`, the “hERG current change (%, negative = inhibition) at 10uM” value is 14.7%. With `Cc1cc(=O)oc2cc(OCCc3ccccc3)ccc12` the figure was -0.326%. Consider `Cc1ccc(CSCC(=O)N(C)CC(=O)Nc2ccccc2C(F)(F)F)cc1`, for which the “hERG current change (%, negative = inhibition) at 10uM” value is recorded as -0.53%. For the molecule `CCOc1ccc(NC(=O)CN(C)C(=O)c2ccc(N3CCCCCC3)c([N+](=O)[O-])c2)cc1OCC`, the “hERG current change (%, negative = inhibition) at 10uM” value is 3.4%. With `O=C(O)c1nc(-c2ccccc2)n(-c2ccccc2)n1` the figure was 4.87%. The figure for `Cc1ccc(N2CC(NS(=O)(=O)c3cc(F)ccc3F)CC2=O)cc1C` (stereo not shown) is -6.74%; for `COc1ccc(CNC(=O)C2CCCN(Cc3nc(-c4cccc(C)c4)oc3C)C2)cc1` (stereo not shown) it is -63.8%. With `CCn1c(CNC(=O)c2ccccc2Br)nnc1SCC(=O)Nc1nncs1` the figure was 3.2%; with `CCOC(=O)C1CCN(C(=O)C(C)Sc2ccc(Cl)cc2)CC1` (stereo not shown), -27.9%.

Regarding `CCOc1ccc(OCC)c(S(=O)(=O)N2CCC(C)CC2)c1`, the “hERG current change (%, negative = inhibition) at 10uM” value is listed as -29.4%.

Regarding `CCOC(=O)CSc1nnc(CNC(=O)c2ccc(OC)cc2OC)n1-c1ccc(OC)cc1`, the “hERG current change (%, negative = inhibition) at 10uM” value is -50.1%.

For the molecule `CC(=O)Nc1ccc2nc(NC(=O)c3ccc([N+](=O)[O-])s3)sc2c1`, the “hERG current change (%, negative = inhibition) at 10uM” value is given as 8.75%. With `O=C1CCCN1CCCNc1ncnc2sccc12` the figure was 3.29%; with `CCCCC(=O)Nc1ccc2c(c1)nc(CCNC(=O)c1ccco1)n2C`, -11.1%.

Consider `Cc1ccccc1C(=O)NC(=S)Nc1ccccc1C(=O)O`, for which the “hERG current change (%, negative = inhibition) at 10uM” value came out at 15.5%. With `Cl.N=c1n(CCCOc2ccc(Br)cc2)c2ccccc2n1CC(N)=O` the figure was -44.7%; with `COCCSc1ccccc1C(=O)Nc1nccs1`, -2.77%. The figure for `CCc1nnc(NC(=O)CSc2ccc(-c3ccccc3OC)nn2)s1` is -7.08%.

As for `C=CCOc1ccc(Br)cc1CNCCCN1CCOCC1.Cl`, the “hERG current change (%, negative = inhibition) at 10uM” value is on record as -27.7%. On to `CC(C)OP(=O)(c1ccccc1)c1ccccc1`, for which the “hERG current change (%, negative = inhibition) at 10uM” value was -3.71%. With `O=C(COC(=O)CNC(=O)c1ccccc1F)Nc1ncc(Cl)cc1Cl` the figure was -3.8%; with `COc1cccc(-c2ccc3nnc(SCC(=O)N4CCOCC4)n3n2)c1`, -6.27%; with `O=C(CSc1nc2ccccc2o1)NC(=O)NCc1ccccc1`, 8.99%. Turning to `Cc1cc(-c2nnc(CSc3nnc(NC(=O)c4ccc(C(C)(C)C)cc4)s3)o2)ccc1[N+](=O)[O-]`, the “hERG current change (%, negative = inhibition) at 10uM” value is listed as 4.92%. The figure for `O=C(CNC(=O)C1COc2ccccc2O1)N/N=C\c1ccc(Br)cc1` (stereo not shown) is -20.1%; for `CC1CCc2nn(CC(=O)Nc3ccc(F)cc3F)cc2C1` (stereo not shown) it is -2.61%.

Take `CCN(CC(=O)NCc1cccnc1)S(=O)(=O)c1ccc(OC)cc1`: the “hERG current change (%, negative = inhibition) at 10uM” value was -28.3%. The figure for `O=C(COC(=O)c1ccc[nH]c1=O)NC1CCCCCC1` is 46.2%; for `c1ccc(-c2nc3ccccc3s2)nc1` it is 4.67%.

On to `Cc1ccc(NS(=O)(=O)c2c(C)[nH]c(=O)[nH]c2=O)c(C)c1`, for which the “hERG current change (%, negative = inhibition) at 10uM” value was 24.3%. With `COCc1ccc(CN2CCc3c([nH]c4ccccc34)C2CC(C)C)o1` (stereo not shown) the figure was -58.7%; with `CCOC(=O)C1(CCc2ccccc2)CCN(C2Cc3ccccc3C2)CC1`, -64.8%.
